Screens: PubChem BioAssay, Zoeller Lab, School of Medicine, Boston University
This excerpt belongs to a sample that is enriched for hits.
PL synth Enamine – phospholipid synthesis inhibitors, CHO cells, primary screen, ZR-82 cells, Enamine library, screen 3; calls only at 10 µM; ZR-82 CHO cells, pyrene fatty acid UV survival, CellTiter Blue; peroxisome-deficient CHO-K1 mutant line; plus DGAT-1, DGAT-2 and ACAT inhibitors; 20,000 compounds, 0.4% hits;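 active = cell survival signal 2 SD away from solvent-only control wells, confirmed on one or two retests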;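 also: 3 h compound exposure then viability read about one day after UV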
* marks the source's active call; other numbers are inactive results; i = inactive; + = active, no number.

SMILES | PL synth Enamine
S=C(N/N=C1\CC2CC=CC12)NC1CCCCC1 (centres undefined) | i
c1ccc(C2=NN3C(C2)c2ccccc2OC32CCCCC2)cc1 (centres undefined) | i
Nc1nc(SCc2nc3ccccc3o2)n[nH]1 | i
c1ccc(-c2ccc(-c3cn4c(n3)sc3ccccc34)cc2)cc1 | i
O=C(CN1C(=O)c2ccccc2S1(=O)=O)c1ccc(Br)s1 | i
Cc1c(C2Sc3ccccc3NC2=O)c2ccccn2c1C1Sc2ccccc2NC1=O (centres undefined) | +
Cc1nc(N)sc1C | i
CN(C)P(=NC(=S)Nc1ccccc1)(N(C)C)C12CC3CC(CC(C3)C1)C2 | i
Nc1nc(-c2ccccc2)c(N=Nc2ccc3c(c2)OCO3)s1 | +
CN(C)c1ccc(N=Nc2ccccc2Br)cc1 | +
Cc1nc(Nc2ccc3nc(C)sc3c2)c2c3c(sc2n1)CCC3 | i
COCCN=c1scc(-c2ccc(OC(F)F)cc2)n1/N=C(\C)c1ccc2c(c1)OCO2 | i
CC(Nc1cc(N2CCNCC2)ccc1[N+](=O)[O-])C12CC3CC(CC(C3)C1)C2 (centres undefined) | +
C=CCN=c1scc(-c2ccc(OC)cc2)n1/N=C/c1cc(Br)c(O)c(Br)c1 | i
c1ccc2cc(N=Nc3c4[nH]c5ccccc5nc-4c4ccccc34)ccc2c1 | i
O=[N+]([O-])c1ccc(C2=Nn3c(nnc3-c3sc4ccccc4c3Cl)SC2)cc1 | i
Cn1cccc1C=C(c1nc2ccccc2s1)c1nc2ccccc2s1 | +
CC(C)NC(=S)N/N=C/C1=CCC2CC1C2(C)C (centres undefined) | +
COc1ccc(S(=O)(=O)N(C)C)cc1NS(=O)(=O)c1ccc(Cl)c(Cl)c1 | i
C=CCn1c(SCc2cc(=O)n3c(C)csc3n2)nnc1C1CCCCC1 | i
CC(=O)Nc1sc(C)c(C)c1C(=O)OC(C)C(=O)NC1CCCC1 (centres undefined) | i
CCN(CC)c1ccc2c(c1)OC(=O)N(c1ccc(Cl)c(Cl)c1)P2(=S)c1ccc(Cl)cc1 (centres undefined) | i
CN(C)c1ccc(/C=C/c2ccc3ccccc3[n+]2C)cc1 | i
C/C(CCc1ccc2c(c1)OCO2)=N\Nc1c([N+](=O)[O-])cc(C(F)(F)F)cc1[N+](=O)[O-] | i
O=[N+]([O-])c1ccc(N2CCN(CCO)CC2)cc1SCCO | i
SMILES | PL synth Enamine
CC(C)(C)C1CCC(=NNc2ccnc3cc(Cl)ccc23)CC1 (centres undefined) | i
O=S(=O)(NC(=S)NC1CCCCC1)c1cccs1 | i
O=C1NC2(Oc3ccccc31)C(=O)Nc1ccccc12 (centres undefined) | i
c1ccc2cc(OCc3nc4ccccc4[nH]3)ccc2c1 | i
O=[N+]([O-])c1ccc(N/N=C2\CCCCc3ccccc32)cc1 | +
Cc1nc(N)sc1N=Nc1cccc2ccccc12 | +
O=C(CN1C(=O)c2ccccc2S1(=O)=O)N(C1CCCC1)C1CCS(=O)(=O)C1 (centres undefined) | i
Cc1cc2oc(=O)cc(CSc3nncs3)c2cc1C(C)C | i
CC(C)(C)c1ccc(C2=N/C(=C\c3ccc4c(c3)OCO4)C(=O)O2)cc1 | i
Cc1ccc(-c2nnc3n2N=C(c2ccc(Cl)cc2Cl)CS3)cc1 | i
Cc1ccc(C(=NS(=O)(=O)c2ccc(C)cc2)NS(=O)(=O)c2ccc(C)cc2)cc1 | i
Cc1cc(C)nc(NNc2ncnc(N)c2[N+](=O)[O-])n1 | i
CN1/C(=C/C=NCC(O)c2ccc([N+](=O)[O-])cc2)C(C)(C)C2C=CC=CC21 (centres undefined) | i
